Compound activity as filed in PubChem.
A selection: hits, their analogues and other compounds. The true share with any hit is near 1.4%.
RE007 growth inh – less growth of the S. pombe RE007 Vpr strain. hit rate 0.21% among 360,000. Potency, µM (titrated, usually from 92.2 µM), most hits filed as inhibitors. S. pombe RE007 Vpr strain, BacTiter-Glo ATP luminescence, 24 h; active = well fitted falling curve with a large enough effect; inconclusive = small, poorly fitted or top-dose-only effect; inactive = no such curve, though single readings can be large or run the other way; note: nearly all actives have a fitted effect of over 50% in size
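Fission yeast strain RE007, carrying one chromosomally integrated HIV-1 vpr copy, was seeded at OD 0.01 in PMG+AL medium with 23 nL pinned compound. After 24 h at 30 °C and 99% humidity, viability was read by BacTiter-Glo luminescence.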
AmpC inh no detg – AmpC beta-lactamase inhibition without detergent; P00811; AmpC nitrocefin hydrolysis, absorbance 480 nm, 0.0001% Triton; Potency, µM (highest dose often 57.1 µM), most hits filed as inhibitors; hit rate 0.52% among 330,000; AID 485341; note: nearly all actives have a fitted effect of over 20% in size
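20 mM phosphate pH 7.0 + 0.01% (detergent screen) or 0.0001% Triton X-100; 5.3 nM AmpC reagent; cpd preinc 15 min RT; nitrocefin (800 uM stock) to start; A480 q20 s × 4 min; Activity was normalised to no-enzyme and no-compound control wells.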
Tb PYK inh – T. brucei pyruvate kinase inhibition; TbPYK enzyme, Kinase-Glo Plus ATP luminescence, 45 min; Potency, µM (highest dose often 76.8 µM), actives largely listed as inhibitors; hit rate 0.12% among 410,000; AID 624173; note: nearly all actives have a fitted effect of over 50% in size
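T. brucei PYK with substrate was exposed to pin-transferred compounds across a concentration series, then started with 130 uM ADP (final). After 45 min at room temperature, Kinase-Glo Plus luminescence was read, normalized and curve-fitted.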
FBPA Giardia inh – blocks Giardia fructose-bisphosphate aldolase activity; A8B2U2; purified Giardia FBPA; Potency, µM (highest dose often 59.6 µM), most hits filed as inhibitors; hit rate 0.71% among 290,000; AID 2451; note: nearly all actives have a fitted effect of over 55% in size
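40 nM FBPA preincubated 10 min at RT with compound (up to 57.5 uM final), then substrate plus GAPDH/TPI/NAD/arsenate coupling and diaphorase/resazurin added. Fluorescence read after 20 min at RT, 525/598 nm.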
AmpC detergent – blocks E. coli AmpC beta-lactamase in detergent assay; P00811; AmpC hydrolysis of nitrocefin, absorbance 480 nm, 0.01% Triton; Potency, µM (titrated, usually from 114 µM), hits mostly inhibitors; hit rate 0.041% among 370,000; AID 485294; note: nearly all actives have a fitted effect of over 25% in size
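20 mM phosphate pH 7.0 + 0.01% (detergent screen) or 0.0001% Triton X-100; 5.3 nM AmpC reagent; cpd preinc 15 min RT; nitrocefin (800 uM stock) to start; A480 q20 s × 4 min; Activity was normalised to no-enzyme and no-compound control wells.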
LmPK inhibitor – blocks Leishmania mexicana pyruvate kinase activity. hit rate 0.37% among 290,000. purified LmPK, Kinase-Glo ATP luminescence, 1 h. Potency, µM (top dose mostly 57.5 µM), most hits filed as inhibitors
Target sequence (Q27686 whole entry, looked up): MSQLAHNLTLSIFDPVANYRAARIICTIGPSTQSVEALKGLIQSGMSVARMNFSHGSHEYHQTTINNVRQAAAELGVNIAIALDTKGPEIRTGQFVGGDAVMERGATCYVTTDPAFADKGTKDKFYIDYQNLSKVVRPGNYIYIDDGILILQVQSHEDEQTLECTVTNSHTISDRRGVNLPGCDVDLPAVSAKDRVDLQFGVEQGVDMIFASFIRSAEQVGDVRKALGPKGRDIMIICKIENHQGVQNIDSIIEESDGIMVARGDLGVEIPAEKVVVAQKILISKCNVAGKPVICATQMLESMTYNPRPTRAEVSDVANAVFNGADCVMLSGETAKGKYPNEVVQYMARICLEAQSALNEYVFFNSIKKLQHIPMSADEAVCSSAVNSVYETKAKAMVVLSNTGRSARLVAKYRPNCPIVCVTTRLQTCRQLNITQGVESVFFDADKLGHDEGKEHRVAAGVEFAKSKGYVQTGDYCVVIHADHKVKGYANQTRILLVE
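Pyruvate kinase activity monitored as ATP production (luciferase luminescence). Conditions: 0.1 nM enzyme, 0.5 mM PEP, 0.1 mM ADP, 1 h, RT; normalized against uninhibited and no-enzyme wells.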
Hits are given with their value; [ ] = dose if it differs, or a comment. Unless noted, calls come from the whole dose curve; as a rule, active = well fitted curve in the direction sought with a large enough effect; inconclusive = small, poorly fitted or top-dose-only effect, or another doubt; inactive = no such curve, though single readings can be large; an effect the other way counts as inactive or inconclusive.

For O=C(O)c1ccc(N/N=C/c2ccncc2)cc1 the results were RE007 growth inh inactive, AmpC inh no detg inactive, Tb PYK inh inactive, FBPA Giardia inh 4µM, AmpC detergent inconclusive and LmPK inhibitor inactive.
CCN(CC)S(=O)(=O)c1ccc2c(c1)c(=O)c(C(=O)N1CCN(c3ccc(OC)cc3)CC1)cn2C was read as Tb PYK inh inactive and AmpC detergent inactive.
COc1ccccc1N(C(C)=O)C1=C(Cl)C(=O)c2ccccc2C1=O was read as RE007 growth inh 13µM and Tb PYK inh inconclusive.
For Cc1cccc(-n2ncc3c(Nc4c(C)n(C)n(-c5ccccc5)c4=O)ncnc32)c1 the results were RE007 growth inh inactive, AmpC inh no detg inactive, Tb PYK inh inactive, FBPA Giardia inh inactive, AmpC detergent inactive and LmPK inhibitor inactive.
Screening CCn1c(CN2CCCCC2)nc2cc(NC(=O)COc3ccc(C(C)(C)C)cc3)ccc21 returned Tb PYK inh inactive and AmpC detergent inactive.
Cc1cc(O)c(C(=O)/C=C/c2cccc([N+](=O)[O-])c2)c(=O)o1 was read as RE007 growth inh inactive, AmpC inh no detg 14µM, Tb PYK inh inactive, FBPA Giardia inh inactive, AmpC detergent inactive and LmPK inhibitor inconclusive.
FCCCOc1ccc(-c2nccc(-c3ccc(Cl)cc3)n2)cc1 was read as RE007 growth inh inactive, AmpC inh no detg 0.11µM, Tb PYK inh inactive, FBPA Giardia inh inactive, AmpC detergent inactive and LmPK inhibitor inactive.
Cc1cc(C)cc(NS(=O)(=O)c2ccc3c(c2)NC(=O)C(C)S3)c1 (stereo not drawn) was read as Tb PYK inh inactive and AmpC detergent inactive.
Cc1ccc(C)c(N2CCN(Cc3csc(C)c3C)CC2)c1 was read as Tb PYK inh inactive and AmpC detergent inactive.
Cc1ccc(/C=N/NC(=O)c2cccc(S(=O)(=O)Nc3ccccc3Cl)c2)s1 was read as RE007 growth inh inactive, AmpC inh no detg inactive, Tb PYK inh inactive, FBPA Giardia inh inconclusive, AmpC detergent inactive and LmPK inhibitor inactive.
CN(C)S(=O)(=O)c1ccc2c(c1)N(CC(=O)N1CCN(c3cccc(Cl)c3)CC1)CCS2 was read as Tb PYK inh inactive and AmpC detergent inactive.
Screening CCCCc1c(-c2ccccc2)ncn1CCc1ccccc1OC returned RE007 growth inh inactive and Tb PYK inh inactive.
For Oc1ccc(-c2n[nH]c(=S)n2-c2ccc3c(c2)OCCO3)c(O)c1 the results were AmpC inh no detg inactive, Tb PYK inh 2.82µM, FBPA Giardia inh inactive, AmpC detergent inactive and LmPK inhibitor inconclusive.
For O=C1c2ccccc2C(=O)N1CCSc1ncn[nH]1 the results were RE007 growth inh inactive, AmpC inh no detg inactive, Tb PYK inh inactive, FBPA Giardia inh inactive, AmpC detergent inactive and LmPK inhibitor inactive.
For COc1ccc(/C=N\NC(=O)c2cc(O)c(O)c(O)c2)cc1COc1ccc(C(=O)OCC(C)C)cc1 the results were AmpC inh no detg 10µM, Tb PYK inh inactive, FBPA Giardia inh inconclusive, AmpC detergent inactive and LmPK inhibitor inactive.
Screening O=C(Nc1ncc([N+](=O)[O-])s1)c1cccs1 returned RE007 growth inh 28µM, AmpC inh no detg inactive, Tb PYK inh inconclusive, FBPA Giardia inh inactive, AmpC detergent inactive and LmPK inhibitor 14µM.
Screening Cn1c(SCC(=O)N2CCCc3ccccc32)nnc1-c1c[nH]c2ccccc12 returned RE007 growth inh inactive, AmpC inh no detg inactive, Tb PYK inh inactive, FBPA Giardia inh inactive, AmpC detergent inactive and LmPK inhibitor inactive.
Cc1ccc2nc(N(CCCN(C)C)C(=O)c3ccc4ncsc4c3)sc2c1 was read as RE007 growth inh inactive, AmpC inh no detg inactive, Tb PYK inh 25.1µM, FBPA Giardia inh inactive, AmpC detergent inactive and LmPK inhibitor inactive.
CCCOc1ccc(C2c3c(-c4ccccc4O)n[nH]c3C(=O)N2CCCOCC)cc1OCC (stereo not drawn) was read as Tb PYK inh inactive and AmpC detergent inactive.
Screening CCOC(=O)C1=C(Cc2ccc(C)cc2)C(=O)c2ccccc2C1=O returned AmpC inh no detg inactive, FBPA Giardia inh 4µM, AmpC detergent inactive and LmPK inhibitor inactive.
COc1cc(OC)c(C2CC(=O)N3CN(c4ccccc4)CSC3=C2C#N)cc1OC (stereo not drawn) was read as RE007 growth inh inactive, AmpC inh no detg inactive, Tb PYK inh 8.9µM, FBPA Giardia inh inconclusive, AmpC detergent inactive and LmPK inhibitor inactive.
`COc1ccc(CCN2C(=O)C=CC2=O)cc1OC` gave RE007 growth inh 5.6µM and Tb PYK inh inconclusive.
Screening CCOC(=O)c1cc(-c2ccc(OC)c(S(=O)(=O)N3CCN(c4ccccc4)CC3)c2)on1 returned Tb PYK inh inactive and AmpC detergent inactive.
O=C1C=C(N2CCCCC2)c2ccccc2C1=O was read as RE007 growth inh inactive and Tb PYK inh inactive.
c1ccc(OCc2nc3ccccc3[nH]2)cc1 was read as RE007 growth inh inactive, AmpC inh no detg inactive, Tb PYK inh inactive, FBPA Giardia inh inactive, AmpC detergent inactive and LmPK inhibitor 11.2µM.
CC(C)(S)[C@@H](N)C(=O)O was read as RE007 growth inh inactive[18.4 µM], AmpC inh no detg inactive, Tb PYK inh inactive, FBPA Giardia inh 12.6µM, AmpC detergent inactive and LmPK inhibitor inactive.
Cc1cnc(NC(=O)c2cccs2)s1 was read as RE007 growth inh inactive, AmpC inh no detg inactive, Tb PYK inh inactive, FBPA Giardia inh inactive, AmpC detergent inactive and LmPK inhibitor inactive.
`CCOC(=O)c1cccc(NC(=O)c2ccc3snnc3c2)c1` gave Tb PYK inh inactive and AmpC detergent inactive.
O=C(CCC1N=C2c3ccccc3N=C(SCc3ccc(F)cc3)N2C1=O)NCCc1ccccc1 (stereo not drawn) was read as Tb PYK inh inactive and AmpC detergent inactive.
